This passage reports Potency and activity change, positive = activation results from PubChem BioAssay AID504466 (National Center for Advancing Translational Sciences (NCATS), 2011).

The whole screen tested about 330,000 compounds, of which about 4,200 (1.3%) were called active. Where a call stands in place of a potency, no number is given. About 6% were inconclusive and are not listed. Calls follow the shape of the dose curve; as a rule, active = well fitted activation curve with a large enough effect; inconclusive = small, poorly fitted or top-dose-only effect; inactive = no such curve, though single readings can be large or run the other way. For the sample, actives were picked, then their nearest neighbours and some compounds at random.
Potency is read from the fitted curve at half-maximal effect.

The assay can be described thus: qHTS screen for small molecules that induce genotoxicity in human embryonic kidney (HEK293T) cells expressing luciferase-tagged ELG1. Also: nearly all actives have a fitted effect of over 60% in size. The conditions noted are these: HEK293T ELG1-luciferase reporter, luminescence, 16 h; series mostly up to 46 µM. An outline of the steps: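 HEK293T cells expressing luciferase-tagged ELG1 were exposed to compound or DMSO vehicle for 16 hr at 37 °C and 5% CO2. Luciferase activity was then measured with ONE-Glo after 30 min at room temperature.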
(In general: In qHTS, concentration-response curves come from the screen itself.)
Consider `CC(C)(C)OC(=O)C[C@@H]1C/C=C\C[C@H](CC(=O)N[C@@H](CO)Cc2ccccc2)C(=O)N[C@H](Cc2ccccc2)COC1=O`, for which the Potency entry is “inactive”. The same measure, in the same setting: as for `COc1cc(NC(=O)CN(C)S(=O)(=O)c2ccc3nc(C)sc3c2)cc(OC)c1`, the entry is “inactive”; as for `NC(=O)c1c(NC(=O)c2ccccc2)sc2c1CCCC2`, 8.2 µM (active). Still for that read-out and setting: as for `Cc1ccc(C(=O)OCc2nc(N)nc(Nc3ccccc3C)n2)cc1`, the entry is “inactive”; as for `O=C(COc1ccc(F)cc1Br)NCC1COc2ccccc2O1` (stereo unspecified), “inactive”. Consider `CCCC(=O)N(CCN1CCOCC1)c1nc2ccc(OCC)cc2s1`, for which the activity change, positive = activation was 0.969% [at 9.26 µM] (inactive).

With `Cc1ccc(S(=O)(=O)NCC(=O)NNC(=O)c2ccc(Br)cc2)cc1C`, the Potency result is “inactive”. The same measure, in the same setting: then `COc1cc(NC(=O)c2[nH]cnc2C(N)=O)cc(C(=O)Nc2cccc(C(F)(F)F)c2)c1`, with “inactive”; and `Cc1noc(C)c1S(=O)(=O)N(C)C[C@H]1Oc2ccc(NC(=O)C3CC3)cc2C(=O)N([C@H](C)CO)C[C@@H]1C`, with “inactive”; and `COc1ccc(-c2noc(CCC(=O)N3CCN(c4cccc(C)c4)CC3)n2)cc1`, with “inactive”. Consider `COc1ccc(/C=N\NC(=O)c2sc(N)nc2C)cc1OC`, for which the Potency entry was “inactive”. Still for that read-out and setting: then `CC1CCCC(NC(=O)c2cc(S(=O)(=O)N3CCCCC3)ccc2Cl)C1C` (stereo unspecified), with “inactive”; and `CCOC(=O)C1=CN(Cc2ccc(Br)cc2)S(=O)(=O)N(C)C1C` (stereo unspecified), with “inactive”. Still for that read-out and setting: then `O=C(COC(=O)COc1cc(Cl)c(Cl)cc1Cl)NC1CC1`, with “inactive”; and `Cn1c(=O)n(C)c2cc(NS(=O)(=O)c3ccc(F)cc3)ccc21`, with 18.3 µM (active). Same read-out and setting: then `COc1ccc(S(=O)(=O)N(C)C[C@@H]2Oc3ccc(NS(=O)(=O)c4cn(C)cn4)cc3C(=O)N([C@@H](C)CO)C[C@@H]2C)cc1`, with “inactive”; and `O=C(Nc1ccccc1)c1ccc2c(c1)OCCCO2`, with 0.517 µM (active); and `CCN(C(=O)CSc1cccc[n+]1[O-])c1ccccc1`, with “inactive”. Regarding `Cc1cccc(C(=O)OCC(=O)NC(C)C2CC3CCC2C3)c1O` (stereo unspecified), the Potency entry is “inactive”. On the same count and under the same terms, as for `COc1ccc(-c2c(C#Cc3ccsc3)c3cc(-c4ccc(CN5CCOCC5)cc4)ccc3n2C)cc1`, the entry is “inactive”; as for `O=C(COC(=O)c1ccccc1)Nc1ccccc1Sc1ccccc1`, “inactive”; as for `Cc1ccc(-c2noc(CC(c3ccccc3)c3ccccc3)n2)cc1`, “inactive”. As for `CCC(C)N(C(=O)CSc1ncnc2c1cnn2-c1ccccc1)C1CCS(=O)(=O)C1` (stereo unspecified), the Potency entry is “inactive”. For the molecule `Nc1ncnc2c1ncn2[C@@H]1O[C@H](CNS(=O)(=O)c2ccc(-c3ccno3)s2)[C@@H](O)[C@H]1O`, the Potency entry was “inactive”. Same read-out and setting: then `N#Cc1ccccc1NC(=O)c1cccc(COc2ccc(Cl)cc2Cl)c1`, with 0.461 µM (active). On to `Cc1cc(N)n2nc(-c3ccc(C(C)(C)C)cc3)cc2n1`, for which the Potency was 0.411 µM (active). `O=C(COC(=O)Cn1cnc2ccccc21)Nc1cccc2c1C(=O)c1ccccc1C2=O`: the Potency result was “inactive”. Same read-out and setting: as for `COc1ccc(/C=N/Nc2nc3ccccc3o2)cc1OC`, the figure is 2.59 µM (active). The same measure, in the same setting: then `CC[C@]12c3[nH]c4ccc(OC)cc4c3CCN1C(=O)C(CC(=O)NCc1ccco1)C[C@@H]2C(=O)N1CCN(C(=O)C2CC2)CC1` (stereo partly specified), with “inactive”; and `CC(C)NC(=O)Nc1cccc2c1O[C@H](CN(C)S(=O)(=O)c1cccs1)[C@@H](C)CN([C@H](C)CO)C2=O`, with “inactive”. On the same count and under the same terms, then `C=CC[C@@H](CC(=O)N[C@H](CO)Cc1ccccc1)C(=O)N[C@H](C)COC(=O)[C@@H](CC=C)Cc1ccc(F)cc1`, with “inactive”; and `CC1(C)C[C@H]2C3=CCC4[C@@]5(C)CC[C@H](O)[C@](C)(CO)C5CC[C@@]4(C)[C@]3(C)C[C@@H](O)[C@@]2(CO)[C@@H](O)[C@@H]1O` (stereo partly specified), with “inactive”; and `O=C(Nc1ccccc1C(F)(F)F)c1cc(-c2ccc(O)cc2)on1`, with “inactive”.

In the case of `Cc1cc(OCc2cc(C(=O)NCc3cc(C(C)C)no3)no2)cc(C)c1Cl`, the Potency was 3.66 µM (active). Take `O=C(NCCCn1ccnc1)c1ccccc1F`: the Potency result was “inactive”. For the molecule `O=C(COC(=O)c1ccc(F)cc1)Nc1ccc2c(c1)OCO2`, the Potency result is “inactive”. The same measure, in the same setting: as for `O=C(Nc1ccc(NC(=O)c2ccccc2F)cc1)c1ccccc1F`, the entry is “inactive”; as for `CCN(C[C@H]1N[C@@](Cc2ccccc2)(C(=O)OC)[C@H]2C(=O)N(Cc3ccccc3)C(=O)[C@@H]12)C(=O)c1ccc(C)cc1`, “inactive”. Still for that read-out and setting: as for `O=C(Oc1ccc(-c2nc(-c3ccccn3)no2)cc1)c1ccccc1`, the figure is 0.517 µM (active); as for `COC(=O)[C@]1(Cc2ccccc2)N[C@H](CN(C)S(=O)(=O)c2ccc(OC(F)(F)F)cc2)[C@@H]2C(=O)N(C)C(=O)[C@@H]21`, “inactive”. Regarding `CN(CCc1ccccc1)C(=O)c1cccc(NC(=O)Cc2ccc([N+](=O)[O-])cc2)c1`, the Potency entry is “inactive”. The same measure, in the same setting: as for `COC(=O)C1=C(C)N(Cc2ccccc2)C(=NCCCOC(C)C)N[C@H]1c1ccccc1`, the entry is “inactive”; as for `O=C1[C@@H](c2ccccc2)[C@@H](c2ccccc2)N1c1cccnc1`, “inactive”; as for `CC(C)C(=O)Nc1ccc2c(c1)oc1ccccc12`, 4.11 µM (active).

With `CCOC(=O)N1CCN(C(=O)COc2ccc3oc4c(c3c2)CCCC4)CC1`, the Potency result was “inactive”. As to `Cc1ccc(-c2nc3ccccc3[nH]2)cc1N`, the Potency was 1.64 µM (active).

`Cc1cccc(-c2noc(CCC(=O)NC3CCCC3)n2)c1`: the Potency entry was “inactive”. As to `Oc1ccccc1-c1cc(-c2ccc(Cl)cc2)n[nH]1`, the Potency was 2.31 µM (active). Still for that read-out and setting: as for `Cc1ccc(C(=O)OCC(=O)N2CCCCCC2)cc1S(=O)(=O)N1CCOCC1`, the entry is “inactive”; as for `C[C@H](CO)N1C[C@H](C)[C@H](CN(C)C(=O)Nc2ccc(C(F)(F)F)cc2)Oc2c(NC(=O)c3ccncc3)cccc2C1=O`, “inactive”; as for `COc1cccc(-c2sc3ccc(OC)cc3c2-c2ccc(OCCN3CCCCC3)cc2)c1`, “inactive”. Same read-out and setting: then `C=CC(COCc1ccccc1)N(CC(=O)OC)S(=O)(=O)c1cc(Br)ccc1OC` (stereo unspecified), with “inactive”; and `O=C(Nc1cccc(S(=O)(=O)Nc2ccc(Cl)cc2)c1)c1ccc2c(c1)OCCO2`, with “inactive”; and `COC(=O)[C@]1(Cc2ccccc2)N[C@H](CN(C)S(=O)(=O)c2ccc(OC(F)(F)F)cc2)[C@@H]2C(=O)N(Cc3ccccc3)C(=O)[C@@H]21`, with “inactive”. As to `Cc1cccc(C)c1OC(=O)CSc1nnc(-c2ccccc2)o1`, the Potency result is “inactive”. Consider `COc1ccc2nc3n(c(=O)c2c1)-c1cc(C)ccc1C(=O)NC3Cc1ccc(O)cc1` (stereo unspecified), for which the Potency entry was “inactive”. In the case of `CCCCOC(=O)Nc1nnc(CC(=O)NCc2ccccc2)s1`, the Potency entry was “inactive”. On the same count and under the same terms, then `O=C1N[C@H](Cc2c[nH]c3ccccc23)COC(=O)[C@H](Cc2ccc(F)cc2)C/C=C\C[C@H]1CC(=O)N(CCO)Cc1ccccc1`, with “inactive”.

In the case of `CC[C@]12c3[nH]c4ccc(Cl)cc4c3CCN1C(=O)[C@@H](CC(=O)NCCCOC)C[C@@H]2C(=O)N1CCN(C(=O)c2ccco2)CC1`, the Potency entry was “inactive”. Regarding `CC1Sc2ccc(C(=O)NCc3ccccc3Cl)cc2NC1=O` (stereo unspecified), the Potency result was “inactive”.

`Cc1ccc(-c2noc(CSc3nnc(-c4ccccc4)n3C)n2)cc1`: the Potency entry is “inactive”. Same read-out and setting: then `COc1ccc(-c2noc(CCCC(=O)NC3CCCC3)n2)cc1OC`, with “inactive”; and `Cc1nc2cc(NCc3cccs3)ccc2n1C`, with “inactive”; and `Cc1ccc(NC(=O)c2cnc(SCC(=O)NCC3CCCO3)n(C)c2=O)cc1` (stereo unspecified), with 20.6 µM (active).

Consider `O=C(c1cnccn1)N1CCN(S(=O)(=O)c2cccc(Cl)c2)CC1`, for which the Potency entry was “inactive”.

As to `Cc1ccnc(NC(=O)CCNS(=O)(=O)c2ccc(C)c(C)c2)c1`, the Potency is 1.64 µM (active). Still for that read-out and setting: then `O=C(N[C@H]1C/C=C\C(c2ccc(F)cc2)N(Cc2ccccc2)C(=O)C1)OCC1c2ccccc2-c2ccccc21` (stereo partly specified), with “inactive”; and `CN1C(=O)[C@H]2[C@@H](/C=C/c3ccccc3)N3C(=O)CN(Cc4ccc(-c5ccccc5)cc4)C(=O)[C@@]3(C)[C@H]2C1=O`, with “inactive”. In the case of `COc1ccc2sc(-c3ccc(S(C)(=O)=O)cc3)c(C#Cc3cncn3C)c2c1`, the Potency result is “inactive”.

Regarding `O=C(Nc1ccc2c(c1)OCO2)c1ccc(N2C(=O)c3ccccc3C2=O)cc1`, the Potency entry is “inactive”. On the same count and under the same terms, as for `CN[C@H](C(=O)NC[C@H]1O[C@@H](n2cnc3c(N)ncnc32)[C@H](O)[C@@H]1O)[C@@H](C)OCc1ccccc1`, the entry is “inactive”; as for `CC(=O)Nc1cccc(Nc2nc(-c3cccs3)nc3ccccc23)c1`, “inactive”; as for `CN1C/C(=C/c2cccs2)C(=O)/C(=C\c2cccs2)C1`, “inactive”. As for `CCN(C(=O)COC(=O)CCC(=O)c1cccs1)C1CCCCC1`, the Potency entry is “inactive”. For the molecule `COc1ccc(-c2n[nH]c(C)c2-c2ccccc2OC)c(O)c1`, the Potency result was “inactive”.

On to `CC(C)(C)OC(=O)C[C@@H]1C/C=C\C[C@@H](CC(=O)N[C@H](CO)Cc2ccccc2)C(=O)NCCOC1=O`, for which the Potency result was “inactive”.

For `CC(C)C(=O)Nc1ccc2oc(=O)ccc2c1`, the Potency entry is “inactive”. In the case of `CCCCNc1c(-c2ccc(OC)c(Sc3ccc(OC)cc3)c2)nc2ccc(Cl)cn12`, the Potency result is “inactive”.

In the case of `O=C(NCCCn1ccnc1)c1cc(-c2ccccc2)on1`, the Potency is 14.6 µM (active).

Regarding `COc1ccc2nc(NC(=O)NC3CCCCC3)sc2c1`, the Potency result is “inactive”. On the same count and under the same terms, as for `Cc1ccc(-c2noc(-c3ccccc3C(=O)NCC3CCCO3)n2)cc1` (stereo unspecified), the entry is “inactive”; as for `COc1ccc(C(=O)NCc2ccccc2C)cc1S(=O)(=O)NC1CCCC1`, “inactive”; as for `O=C1NC[C@@H](c2ccccc2)OC(=O)[C@H](Cc2ccc(F)cc2)CC/C=C/C[C@H]1CC(=O)N(CCO)Cc1ccccc1`, “inactive”. In the case of `COc1ccccc1-c1cc(C(=O)N2CCCCC2)no1`, the Potency was 3.66 µM (active). As for `COc1ccccc1CSc1nc2ccccc2[nH]1`, the Potency is 23.1 µM (active). Same read-out and setting: then `COc1ccc(-c2sc3ccccc3c2-c2ccc(OCCN3CCOCC3)cc2)cc1`, with “inactive”; and `COc1ccc(-c2noc(CSc3ccc(C)cc3)n2)cc1`, with “inactive”.

`CCCN(CC1CC1)C(=O)COC(=O)c1ccc(C)cc1O`: the Potency entry is “inactive”. On to `COc1ccc2[nH]c3c(c2c1)CCN1C(=O)C(CC(=O)NCCCN(C)C)C[C@H](C(=O)N2CCOCC2)[C@@]31CCC1CCCC1` (stereo partly specified), for which the Potency entry is “inactive”. On the same count and under the same terms, as for `CCc1ccc2oc(-c3ccc(N)cc3)nc2c1`, the figure is 0.206 µM (active); as for `CCCC(CNC(=O)COC(=O)C1=NNC(=O)CC1)c1ccc(Cl)cc1Cl` (stereo unspecified), “inactive”. Regarding `COc1ccc(-c2cc(C(=O)NCCCn3ccnc3)no2)cc1`, the Potency entry is “inactive”. The same measure, in the same setting: as for `CC[C@]1(C(=O)OC)[C@H]2C(=O)N(Cc3ccccc3)C(=O)[C@H]2[C@H]2CN=C(SCc3ccccc3)N21`, the entry is “inactive”; as for `Clc1ccc2nc(CSc3ccccc3)cn2c1`, 0.82 µM (active). For `CCOc1ccc(NC(=O)c2ccc(NC(=O)COC(=O)c3ccc(NC(=O)CC#N)cc3)cc2)cc1`, the Potency is 5.17 µM (active).

Turning to `O=C(Nc1cccc(S(=O)(=O)N2CCCCC2)c1)c1ccc2c(c1)OCO2`, the Potency entry was “inactive”.

As to `O=C(Nc1cc(C(F)(F)F)ccc1Cl)C(=O)N1CCCCC1`, the Potency result is “inactive”.

Turning to `Nc1ccc(-c2nnc(-c3ccccc3)o2)cc1`, the Potency is 16.4 µM (active). Still for that read-out and setting: then `O=C(Nc1ccccc1N1CCN(C(=O)c2ccccc2)CC1)c1ccc2c(c1)OCO2`, with “inactive”. On to `CN(c1ccc(C(=O)N2CCc3ccccc3C2)cc1)S(C)(=O)=O`, for which the Potency entry was “inactive”. As for `O=C(c1ccc(F)cc1)n1cc(C(=S)N2CCOCC2)c2ccccc21`, the Potency entry is “inactive”.
